NALP3 yeast inh = blocks the NALP3 inflammasome reconstituted in yeast. 330,000 compounds, 0.39% hits. inhibition, % at 10 µM. Yeast reconstituted NLRP3/ASC/caspase-1, beta-gal luminescence, 24 h. AID 2825;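 active means inhibition of 50% or more; inactive means inhibition below 50%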
tim23-1 inh = inhibits growth of tim23-1 mutant yeast | AID 463212 | inhibition, % at 20 µM | 330,000 compounds, 1.3% hits | S. cerevisiae tim23-1 growth, BacTiter-Glo luminescence, 24 h;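 active means growth inhibition of the mutant yeast at or above 50%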;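 further: temperature-sensitive mutant grown at 25 °C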
tim10-1 inh = growth inhibitors of tim10-1 mutant yeast; AID 463190; S. cerevisiae tim10-1 ts strain growth, BacTiter-Glo, 24 h; inhibition, % at 20 µM; 330,000 compounds, 2.2% hits;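 active means inhibition of at least 40%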;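 further: mutant grown at 25 °C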
PfHsp90 yeast 2 = inhibits growth of yeast expressing Plasmodium falciparum Hsp90 | S. cerevisiae expressing PfHsp90, BacTiter-Glo ATP, 48 h; yeast lacking PDR1 and PDR3 efflux regulators | 310,000 compounds, 0.32% hits | inhibition, % at 9.4 µM;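 active means every replicate shows inhibition above about 80%, whatever the replicate mean, limit read from the data; inconclusive means mean inhibition reaches the set limit but some replicate falls short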
TIM10 inh = TIM10 yeast growth inhibition. S. cerevisiae TIM10 strain growth, BacTiter-Glo luminescence, 24 h. inhibition, % at 10 µM. 330,000 compounds, 1.4% hits;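 active means inhibition of 40% or more at the single tested concentration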;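 further: wild-type TIM10 isogenic control strain grown at permissive 25 °C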
SKKanGAS inh = blocks kanamycin growth of S. pyogenes SKKanGAS strain; BacTiter-Glo, 6 h; inhibition, % at 7.5 µM; 300,000 compounds, 1.3% hits;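 active means mean replicate score, as percent of positive control median, at least 50; inconclusive means mean below 50 but one replicate at or above 50; inactive means mean and every replicate below 50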;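 further: strain carries kanamycin resistance gene driven by streptokinase promoter and grows in 40 µg/ml kanamycin; loss of luminescence reflects streptokinase promoter inhibition or plain growth inhibition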
tim10-1 confirm = confirmation of tim10-1 mutant yeast growth inhibitors. shares compounds with tim10-1 inh. S. cerevisiae tim10-1 ts strain growth, BacTiter-Glo, 24 h. inhibition, % at 20 µM. 7,400 compounds, 56% hits. AID 463213;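 active means inhibition of yeast growth at or above a set limit in either of two repeat tests at 20 µM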;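 further: tim10-1 mutant grown at permissive 25 °C to find synthetic lethal compounds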
tim10 confirm = TIM10 yeast growth inhibition, confirmed; shares compounds with TIM10 inh; S. cerevisiae tim10 strain growth, BacTiter-Glo luminescence, 24 h; inhibition, % at 10 µM; 4,600 compounds, 63% hits; AID 463215;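 active means inhibition of yeast growth at or above a set limit in either of two replicates at 10 µM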; further: this counterscreen used the strain with wild-type TIM10
tim23-1 confirm = confirmation of tim23-1 mutant yeast growth inhibitors; 4,400 compounds, 83% hits; inhibition, % at 20 µM; shares compounds with tim23-1 inh; S. cerevisiae tim23-1 growth, BacTiter-Glo luminescence, 24 h;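 active means inhibition above about 39% in either of two replicate wells at 20 µM, limit read from the data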;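 further: temperature-sensitive tim23-1 mutant grown at 25 °C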
Each line names hits and unclear results; the compound was inactive in the other large screens (follow-up assays come after a bar, where shown). Sampled rows, rich in hits. Any-hit rate of the full collection: about 4.6%.

O=C(OCc1csc(Nc2ccccc2)n1)c1ccc(Cl)cc1	tim23-1 inh 61.4, tim10-1 inh 46.6, TIM10 inh 58.1, SKKanGAS inh 54.8 | tim10-1 confirm inactive | tim10 confirm 41.3 | tim23-1 confirm 44.3
COc1ccc(C2/C=C\CN(C(=O)Nc3ccc(C(F)(F)F)cc3)CC(=O)N2Cc2ccc(F)cc2)cc1 (stereo not given)	tim23-1 inh 53.4, tim10-1 inh 49.5, TIM10 inh 47.3 | tim10-1 confirm 38.4 | tim10 confirm inactive | tim23-1 confirm 47.8
CCC(CC)c1nnc(NC(=O)C2COc3ccccc3O2)s1 (stereo not given)	tim23-1 inh 50, tim10-1 inh 47 | tim10-1 confirm 46 | tim23-1 confirm 53
CCN1CCN(C(=O)c2cc3cc4cc(OC)ccc4nc3s2)CC1	none
O=C(Nc1nc(-c2ccccn2)cs1)c1ccc(Br)s1	tim23-1 inh 56.2, tim10-1 inh 53.1, PfHsp90 yeast 2 126.4 | tim10-1 confirm 33.9 | tim23-1 confirm 47.3
COc1cc(/C=C2\C(=N)N3N=C(N4CCOCC4)SC3=NC2=O)ccc1OC(=O)c1ccccc1	none
COc1cccc(/C=C/C(=O)c2cccc([N+](=O)[O-])c2)c1OC	tim23-1 inh 60.9, tim10-1 inh 43.4 | tim10-1 confirm 44.0 | tim23-1 confirm 55.7
CCC(=O)N1CCN(c2ccc(NC(=O)c3ccc([N+](=O)[O-])o3)cc2Cl)CC1	none (no result: NALP3 yeast inh, tim23-1 inh, tim10-1 inh, TIM10 inh)
Cc1cc(N2CCN(c3nc(-c4ccccc4)cs3)CC2)c2ccccc2n1	tim23-1 inh 63.4, tim10-1 inh 51.4 | tim10-1 confirm 42.0 | tim23-1 confirm 52.0
O=C(Oc1c(Cl)cc(Cl)c2cccnc12)c1cccc([N+](=O)[O-])c1	tim23-1 inh 62.6, tim10-1 inh 50.7, PfHsp90 yeast 2 107.0, TIM10 inh 50.5, SKKanGAS inh 88.3 | tim10-1 confirm inactive | tim10 confirm inactive | tim23-1 confirm 72.6
CCn1ccc(-c2ccccc2)c(C#N)c1=O	none
COc1ccc(OCC(=O)N/N=C/C=C/c2ccccc2)cc1	none
O=C(Nc1ccccc1C(=O)N/N=C/c1ccco1)c1ccc(F)cc1	tim23-1 inh 59.8, tim10-1 inh 41.6 | tim10-1 confirm 52.5 | tim23-1 confirm 58.6
COc1ccc(NS(=O)(=O)c2cc(NC(=O)c3ccc(=O)[nH]n3)ccc2N2CCOCC2)cc1	none (no result: PfHsp90 yeast 2, SKKanGAS inh)
O=C(Nc1ccc(S(=O)(=O)N2CCCC2)cc1)c1cccs1	none
Cc1ccc(C)c(N(C(=O)c2ccco2)C(C(=O)NC2CCCC2)c2ccco2)c1 (stereo not given)	none
COc1ccc2cc3cc(C(=O)NC4CC4)sc3nc2c1	none
Cn1cccc1C(=O)OCC(=O)NC(=O)NC1CCCCC1	none
Cc1ccc(-n2cnc3scc(-c4cccs4)c3c2=O)cc1	tim23-1 inh 50.1, tim10-1 inh 41.5 | tim10-1 confirm 45.5 | tim23-1 confirm 57.5
O=C(Nc1ccc(NC(=O)c2ccc([N+](=O)[O-])o2)cc1Cl)c1ccco1	none
CS/C(N)=N/N=C/c1cc(Br)cc(Br)c1O	tim23-1 inh 76, tim10-1 inh 47, TIM10 inh 71, SKKanGAS inh inconclusive | tim10-1 confirm 61 | tim10 confirm 61 | tim23-1 confirm 79
Cc1ccc(Nc2cc(C)nc(-c3ccccc3)n2)cc1	tim23-1 inh 51.2, tim10-1 inh 42.4 | tim10-1 confirm 32.9 | tim23-1 confirm 58.4
COc1ccc2[nH]cc(CCNC(=O)c3ccc4ccccc4n3)c2c1	none
CCCCc1ccc(/C=C(\C#N)C(N)=S)s1	tim23-1 inh 71, tim10-1 inh 56, TIM10 inh 53 (no result: SKKanGAS inh) | tim10-1 confirm 55 | tim10 confirm 60 | tim23-1 confirm 58
COc1ccc(C(=O)O/N=C(\N)Cc2ccc(Cl)c(Cl)c2)cc1OC	tim23-1 inh 70.0, tim10-1 inh 58.4, TIM10 inh 88.1 | tim10-1 confirm 34.2 | tim10 confirm inactive | tim23-1 confirm inactive
O=C(Nc1ccc(Cl)cc1C(=O)N1CCCC1)c1cccc([N+](=O)[O-])c1	none
COC(=O)N/N=C/c1sc(N2CCCCC2)nc1-c1cccs1	tim23-1 inh 53, tim10-1 inh 45 | tim10-1 confirm 33 | tim23-1 confirm 47
CC(C)N1CCN(Cc2coc3ccccc3c2=O)CC1CCO (stereo not given)	none
Cc1sc2ncnc(SCC(=O)N3CCCC(C(N)=O)C3)c2c1C (stereo not given)	none
O=c1c2ccccc2oc2ccc(NCCCN3CCOCC3)cc12	none
Cc1ccc(-n2c(=O)c3ccccc3n(CC(=O)C(C)(C)C)c2=O)cc1	none
CCOC(=O)C1CCN(C(c2cccnc2)c2c(NC(=O)c3ccco3)sc(C)c2C)CC1 (stereo not given)	none
CC1CC2(CCCCC2)N2C(=O)C(=O)c3cccc1c32 (stereo not given)	tim23-1 inh 69.1, tim10-1 inh 42.1 | tim10-1 confirm 52.2 | tim23-1 confirm 78.8
Cc1c(NC(=O)c2ccc([N+](=O)[O-])o2)cccc1-c1nc2ncccc2o1	tim23-1 inh 52.7, tim10-1 inh 48.8, TIM10 inh 47.5 | tim10-1 confirm 47.8 | tim10 confirm 52.7 | tim23-1 confirm 63.5
O=C(OCC(=O)C12CC3CC(CC(C3)C1)C2)c1ccc(O)cc1O	tim23-1 inh 76, tim10-1 inh 53, PfHsp90 yeast 2 101 | tim10-1 confirm inactive | tim23-1 confirm 62
C=CCn1c(O)c(N=NC(=O)CNC(=O)c2ccco2)c2ccccc21	none
CCNC(=S)NNC(=O)c1cc(-c2ccc(OC)cc2)nc2ccccc12	tim23-1 inh 85.8, tim10-1 inh 81.8, TIM10 inh 54.2 | tim10-1 confirm 73.7 | tim10 confirm inactive | tim23-1 confirm 78.4
Cc1cc(O)c2c(-c3ccccc3)cc(=O)oc2c1	none (no result: SKKanGAS inh)
CC(C)(C)c1cc(CCC(=O)NNC(=O)c2ccco2)cc(C(C)(C)C)c1O	none
O=S(=O)(NCCSCc1ccc(Cl)c(Cl)c1)c1ccc2c(c1)OCCO2	tim23-1 inh 55, tim10-1 inh 47, TIM10 inh 53 | tim10-1 confirm 33 | tim10 confirm 36 | tim23-1 confirm 49
CC1CC(C)(C)N2C(=O)C(=C(C#N)C#N)c3cccc1c32 (stereo not given)	tim23-1 inh 70.0, tim10-1 inh 70.7, TIM10 inh 54.4 | tim10-1 confirm 68.0 | tim10 confirm 42.6 | tim23-1 confirm 82.0
COc1ccccc1C(=O)Nc1cc(Cl)ccc1O	none

From PubChem
